Source: ChEMBL document CHEMBL1201862, “PubChem BioAssay data set” (2004)
Among all 400,000 compounds or so, about 2,100 (0.53%) were called active. About 14% were inconclusive and are not listed. No rule for the calls is given here. Shown is part of a subset that was picked to be rich in actives.

Molecular target: Ataxin-2 (Homo sapiens) (UniProt Q99700)
Experiment: qHTS for Inhibitors of ATXN expression.
Assay type: functional

Ataxin-2 (Homo sapiens), sequence (Q99700 whole entry): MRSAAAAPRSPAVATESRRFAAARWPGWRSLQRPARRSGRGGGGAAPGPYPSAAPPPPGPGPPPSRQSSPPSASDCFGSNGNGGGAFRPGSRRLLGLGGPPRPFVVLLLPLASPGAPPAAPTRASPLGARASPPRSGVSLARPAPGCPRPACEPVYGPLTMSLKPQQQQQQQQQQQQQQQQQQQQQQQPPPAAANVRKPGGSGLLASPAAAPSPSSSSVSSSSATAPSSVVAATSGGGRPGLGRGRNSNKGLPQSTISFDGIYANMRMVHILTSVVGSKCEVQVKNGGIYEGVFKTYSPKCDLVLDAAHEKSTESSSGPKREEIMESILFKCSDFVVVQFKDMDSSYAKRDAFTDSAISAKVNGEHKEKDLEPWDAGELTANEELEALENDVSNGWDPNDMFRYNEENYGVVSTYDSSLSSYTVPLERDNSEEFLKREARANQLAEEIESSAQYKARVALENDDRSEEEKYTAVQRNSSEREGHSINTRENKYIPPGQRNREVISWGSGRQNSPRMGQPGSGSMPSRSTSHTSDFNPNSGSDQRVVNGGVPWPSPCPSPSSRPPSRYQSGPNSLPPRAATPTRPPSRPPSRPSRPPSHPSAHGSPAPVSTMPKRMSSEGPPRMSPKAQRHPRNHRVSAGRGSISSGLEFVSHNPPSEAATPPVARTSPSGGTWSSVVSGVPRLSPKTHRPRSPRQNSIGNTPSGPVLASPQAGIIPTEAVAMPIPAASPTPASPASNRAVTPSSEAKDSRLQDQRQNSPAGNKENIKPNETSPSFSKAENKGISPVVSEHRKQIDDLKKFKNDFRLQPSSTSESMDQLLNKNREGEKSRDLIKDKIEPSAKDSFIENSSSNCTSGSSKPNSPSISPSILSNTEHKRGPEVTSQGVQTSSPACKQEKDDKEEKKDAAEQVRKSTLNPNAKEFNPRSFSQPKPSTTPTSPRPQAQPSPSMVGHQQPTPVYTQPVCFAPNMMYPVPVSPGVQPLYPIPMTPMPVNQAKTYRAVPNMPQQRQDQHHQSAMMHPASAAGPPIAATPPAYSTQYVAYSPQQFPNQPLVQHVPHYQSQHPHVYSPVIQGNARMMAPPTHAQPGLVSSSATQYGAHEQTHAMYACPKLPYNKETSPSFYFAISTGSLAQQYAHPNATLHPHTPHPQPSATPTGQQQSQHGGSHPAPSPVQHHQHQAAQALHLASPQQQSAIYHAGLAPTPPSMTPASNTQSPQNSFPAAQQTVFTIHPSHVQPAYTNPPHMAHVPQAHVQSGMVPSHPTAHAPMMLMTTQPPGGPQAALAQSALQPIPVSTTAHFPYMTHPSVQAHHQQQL

SMILES | Potency
COc1ccc(C(=O)NN=C2CCCC2)cc1 | inactive
CCC(CC)c1nnc(NC(=O)CSCc2c(C)noc2C)s1 | inactive
CCn1nc(NC(=O)c2ccco2)c2cc3ccccc3nc21 | inactive
O=C(Cn1ncc(Cl)c(Cl)c1=O)N1CCN(S(=O)(=O)c2ccc3ccccc3c2)CC1 | 35.5 µM (active)
COc1ccc(C(=O)C(CN2CCCC2)c2ccccc2)cc1 (stereo unspecified) | 28.2 µM (active)
COc1ccc(NC(=O)CSc2nnc3n2CCCCC3)cc1S(=O)(=O)N1CCOCC1 | inactive
COc1ccc(N2C(=O)CC(Sc3nnc(-c4ccccc4F)n3C)C2=O)cc1 (stereo unspecified) | 39.8 µM (active)
N=C(NOC(=O)CCCOc1ccccc1)c1cccc(Br)c1 | inactive
CC(C)c1ccc(C2=CC(c3cccc(Cl)c3)n3ncnc3N2)cc1 (stereo unspecified) | inactive
Cc1ccc2oc3c(c(=O)c2c1)C(c1ccc(O)cc1)N(CCCN(C)C)C3=O (stereo unspecified) | inactive
O=C(COC(=O)/C=C/c1ccccc1)NCCC1=CCCCC1 | inactive
COc1cc2c(cc1OC)CN(C(=O)CSc1ccc(F)cc1)CC2 | inactive
Oc1cc(-c2nc3ccccc3s2)cc2c1OCCN(Cc1cccn1-c1ccccn1)C2 | 31.6 µM (active)
C=CCn1c(=N)c(C#N)cc2c(=O)n3ccccc3nc21 | inactive
CCCCN(C)CC(O)Cn1cc(/C=C/C(=O)c2ccc(OC)c(OC)c2)c2ccccc21 (stereo unspecified) | inactive
COC(=O)c1ccc(CO/N=C/c2ccc(OC)cc2)o1 | inactive
CC(C)c1ccccc1OCCCN1CCCC1 | inactive
O=C(Nc1ccccc1F)C(=Cc1sc(N2CCOCC2)nc1-c1ccccc1)C(=O)Nc1ccccc1F | inactive
CCOc1ccc2c(c1)/C(=C(\C(Cl)=C(Cl)Cl)[N+](=O)[O-])N2 | inactive
Oc1ccc2c(c1)OCC1(O)Cc3cc(O)c(O)cc3C21 (stereo unspecified) | 39.8 µM (active)
CN(C)c1ccc(/C=N/N(CCO)C2=NS(=O)(=O)c3ccccc32)cc1 | inactive

SMILES | Potency
CCN(CC)c1ccc(C=C(c2nnnn2-c2ccccc2)c2nnnn2-c2ccccc2)cc1 | inactive
N#C/C(=C\c1ccccc1C(=O)O)c1nc2ccccc2[nH]1 | inactive
CCOc1ccc(CN(C)CC(=O)Nc2cccc3ccccc23)cc1OC | inactive
Cc1ccc(C)c(N2CCN(C(=O)c3ccc(Cn4c(=S)[nH]c5ccc(N6CCOCC6)cc5c4=O)cc3)CC2)c1 | inactive
N#Cc1c(N)n(CCOC(=O)c2cccc([N+](=O)[O-])c2)c2nc3ccccc3nc12 | inactive
CCCOc1ccc(C2C(C(=O)OC)=CN(CCOC)C=C2C(=O)OC)cc1 | inactive
c1ccc(COc2ncnc3c2ncn3CCCNCC(c2ccccc2)c2ccccc2)cc1 | 25.1 µM (active)
CN(CC(=O)Nc1ccccc1Cl)C1CCS(=O)(=O)C1 (stereo unspecified) | inactive
Cc1cc(-c2nnc(S)n2/N=C/C(Br)=C/c2ccccc2)[nH]n1 | 14.1 µM (active)
CCN1CCC(O)(/C=C/c2ccc(C)cc2)C(C(=O)/C=C/c2ccc(C)cc2)C1 (stereo unspecified) | 31.6 µM (active)
Nc1nc2nc(-c3cccs3)cc(C(F)(F)F)n2n1 | inactive
CC(C)Cc1ccc(C(C)/C=C2/CCC(CN3CCCCC3)C2=O)cc1 (stereo unspecified) | 35.5 µM (active)
CC[n+]1c(/C=C/c2ccc(N(C)C)cc2)ccc2ccccc21 | 10 µM (active)
Oc1ccc(NCc2cccs2)cc1 | inactive
O=C(COC(=O)c1ccc(C(F)(F)F)cc1)NC(=O)NC1CCCC1 | inactive
Cc1ccc(C(=O)OCC(=O)Nc2nc(-c3ccccc3)cs2)cc1NC(=O)c1ccco1 | inactive
COCc1cc(C)nc2sc(C(=O)Nc3cccc(OC)c3)c(N)c12 | inactive
COc1cccc(NC(=O)COC(=O)CCC(=O)c2cccs2)c1 | inactive
O=C(CC[C@H]1O[C@@H](n2ccc(=O)[nH]c2=O)[C@H](O)[C@@H]1O)N[C@H](Cc1ccccc1)C(=O)NCCCN1CCCC1=O | inactive
CCC(C(=O)NCCc1ccccc1)c1ccccc1 (stereo unspecified) | inactive
COC(=O)c1nc2ccc(N3CCOCC3)cc2c(C)c1C(=O)OC | inactive

SMILES | Potency
C=CCOc1c(Br)cc(C2C3=C(CCCC3=O)N(C)C3=C2C(=O)CCC3)cc1OCC | inactive
CCCCn1c(C2CCCCC2)nc2cc3nc(O)c(C(C)C)nc3cc21 | 35.5 µM (active)
CC[C@@H]1C(c2ccccc2)=NN(c2ccc(Br)cc2)[C@H]1C(=O)N1CCOC1=O | inactive
CC(=O)N1CCc2c(sc3c2c(=O)n(-c2ccccc2Cl)c(=O)n3Cc2cccc(C)c2)C1 | 35.5 µM (active)
O=C(CC(=O)N/N=C/c1c(F)cccc1Cl)NCCc1ccccc1 | inactive
Cc1ccc(-c2nc(N)sc2C)cc1 | inactive
NC(c1ccccc1)c1csc(Nc2ccc(C(F)(F)F)cn2)n1 (stereo unspecified) | 35.5 µM (active)
CCCCCCCCN1C(=O)[C@H](CC(=O)NCc2ccc(OC)c(OC)c2)C[C@@]2(C(=O)OC)CCCCC=C12 | 35.5 µM (active)
CCc1cc(=O)oc2c(CNCc3ccccc3F)c(O)c(Cl)cc12 | inactive
CCOC(=O)C1=C(COC(=O)COc2cccc(C)c2C)NC(=O)NC1C (stereo unspecified) | inactive
C[C@@H]1CCCCO[C@H](CN(C)Cc2ccccc2)[C@@H](C)CN([C@H](C)CO)C(=O)c2cc(NS(=O)(=O)c3ccc(Cl)cc3)ccc2O1 | 35.5 µM (active)
Cc1ccc(Cn2c(CN3CCC(C(=O)NCc4cccnc4)CC3)cc3ccccc32)cc1 | 35.5 µM (active)
N=c1c(C(=O)NCC2CCCO2)cc2c(=O)n3ccccc3nc2n1Cc1cccnc1 (stereo unspecified) | inactive
CCN(CC)c1cc(C)c2cc(NC(=O)/C=C/c3ccccc3Cl)ccc2n1 | 28.2 µM (active)
CCCc1cc(=O)oc2cc(O[C@@H]3O[C@H](CO)[C@@H](O)[C@H](O)[C@H]3O)ccc12 | inactive
COC(=O)C1=NN(c2ccc(OC)cc2)C2C(=O)N(c3ccccc3OC)C(=O)C12 (stereo unspecified) | inactive
CCCCCCn1c(=O)n2n(c1=O)C[C@]1(OC(=O)NCC3CCCCC3)CN(S(=O)(=O)c3ccc(C)cc3)C[C@]1(O)C2 | 31.6 µM (active)
CC(C)(C)NC(=O)CSc1nnc(NC(=O)CCc2ccccc2)s1 | inactive
COc1ccc(-c2cc(C(F)(F)F)n3nc(-c4ccccc4)cc3n2)cc1OC | inactive
